Laboratory results as given in PubChem BioAssay (NCATS).
Records with an inconclusive call do not appear. Active and inactive are the calls of the source. Unless noted, the call rests on the fitted dose curve; in most records, active means well fitted curve in the direction sought with a large enough effect; inconclusive means small, poorly fitted or top-dose-only effect, or another doubt; inactive means no such curve, though single readings can be large; an effect the other way counts as inactive or inconclusive.

What was measured:
[1] = qHTS Assay for Lipid Storage Modulators (AID 1519; calls by dose curve; on activity change, negative = inhibition: on the % scale 0 is the no-effect control and ±100 the full control effect); conditions: Drosophila S3 cells, BODIPY lipid droplet/cell ratio, laser cytometry, cells loaded with oleic acid
Procedure, shortened: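 Cells seeded at 5,000 per well were treated with compounds over a concentration series and loaded with oleic acid (400 uM, as added). Lipid droplet fluorescence (488 nm excitation, 500-530 nm channel) was read by laser-scanning cytometry and normalized to 20 uM Triacsin C.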

[2] = Cell Viability - LYMP2-012 (AID 982); conditions: LYMP2-012 lymphoblastoid cell viability qHTS; series mostly up to 92.2 µM;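 further: cellular ATP by luciferase luminescence where a drop means cytotoxicity; cells exposed to compound for one day before reading; nearly all actives have a fitted effect of over 55% in size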; further: potency means the concentration at half of the fitted maximal effect
[3] = Cell Viability - LYMP2-022 (AID 987); conditions: LYMP2-022 lymphoblastoid cell viability; series mostly up to 92.2 µM;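 further: cells exposed to compound for 24 hr; nearly all actives have a fitted effect of over 55% in size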; further: potency means the concentration at half of the fitted maximal effect
Procedure, shortened: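 Acute toxicity in a human lymphoblastoid line is scored as decreased intracellular ATP after 24 hr compound treatment at 37 C. ATP is measured by CellTiter-Glo luminescence; curves are fitted with the Hill equation to give AC50.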

[4] = Cell Viability - LYMP1-002 - Assay at 40 hr (AID 994); conditions: LYMP1-002 lymphoblastoid cell viability; series mostly up to 92.2 µM; further: nearly all actives have a fitted effect of over 60% in size; further: potency means the concentration at half of the fitted maximal effect
Procedure, shortened: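 Viability in the human lymphoblastoid line was measured as intracellular ATP via CellTiter-Glo after 40 hr compound exposure. Tetraoctylammonium bromide served as positive control.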

[5] = Cell Viability - LYMP2-014 (AID 983); conditions: LYMP2-014 lymphoblastoid cells, viability qHTS; series mostly up to 92.2 µM;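 further: cells exposed to compound for 24 h at 37 °C; nearly all actives have a fitted effect of over 50% in size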; further: potency means the concentration at half of the fitted maximal effect
Procedure, shortened: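 Decrease in intracellular ATP after 24 hr treatment at 37 C, measured by luciferase luminescence, indicated cytotoxicity. Concentration-response data were fitted with the standard Hill equation to give AC50.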

[6] = Cell Viability - LYMP2-016 (AID 984); conditions: LYMP2-016 lymphoblastoid cell viability, qHTS; series mostly up to 92.2 µM;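 further: cells exposed to compound for 24 hours at 37 °C; nearly all actives have a fitted effect of over 55% in size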; further: potency means the concentration at half of the fitted maximal effect
Procedure, shortened: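 Acute toxicity in a Coriell human lymphoblastoid line is scored as loss of intracellular ATP over 24 h of treatment in complete medium. CellTiter-Glo signal is fitted across concentrations with the Hill equation to give AC50.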

[7] = Cell Viability - LYMP2-018 (AID 985); conditions: LYMP2-018 lymphoblastoid cells, viability (qHTS); series mostly up to 92.2 µM;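 further: compound exposure lasted 24 hr at 37 °C; nearly all actives have a fitted effect of over 50% in size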; further: potency means the concentration at half of the fitted maximal effect
Procedure, shortened: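 Acute cytotoxicity is scored as a concentration-dependent drop in intracellular ATP after 24 hr exposure of the lymphoblastoid line in complete culture medium, measured by luciferase luminescence. Potency is expressed as AC50 from Hill modelling.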

[8] = Cell Viability - LYMP2-020 (AID 986); conditions: series mostly up to 92.2 µM;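 further: cells exposed to compound for 24 h at 37 °C; nearly all actives have a fitted effect of over 55% in size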; further: potency means the concentration at half of the fitted maximal effect
Procedure, shortened: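 Acute cytotoxicity in a human lymphoblastoid line is scored as a concentration-dependent fall in cellular ATP after 24 hr at 37 C in complete medium. The positive control is tetraoctylammonium bromide, and potency is given as Hill-fit AC50.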

[9] = Cell Viability - LYMP2-024 (AID 988); conditions: LYMP2-024 lymphoblastoid cell viability; series mostly up to 92.2 µM;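 further: cells exposed to compound for 24 hr at 37 °C; nearly all actives have a fitted effect of over 60% in size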; further: potency means the concentration at half of the fitted maximal effect
Procedure, shortened: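 Acute toxicity is measured as concentration-dependent loss of intracellular ATP in a human lymphoblastoid line treated 24 hours at 37 C. Luciferase luminescence quantifies ATP; AC50 values come from standard Hill-equation modelling.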

[10] = Cell Viability - LYMP2-026 (AID 989); conditions: LYMP2-026 lymphoblastoid cell viability, qHTS; series mostly up to 92.2 µM;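 further: cells exposed to compound for 24 h at 37 °C; nearly all actives have a fitted effect of over 50% in size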; further: potency means the concentration at half of the fitted maximal effect
Procedure, shortened: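 Concentration-dependent loss of intracellular ATP in human lymphoblastoid cells after 24 hr at 37 C, quantified by luciferase luminescence. AC50 derived from standard Hill equation.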

[11] = Cell Viability - LYMP1-002 - Assay at 24 hr (AID 993); conditions: LYMP1-002 lymphoblastoid cells viability; series mostly up to 92.2 µM; further: on the % scale 0 is the no-effect control and ±100 the full control effect
Procedure, shortened: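 qHTS, LYMP1-002 lymphoblastoid, 24 h cpd, 37 C, CellTiter-Glo ATP luminescence; AC50 via Hill eq.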

[12] = target: Alpha-galactosidase A (Homo sapiens) (UniProt P06280); assay: Counterscreen for Glucocerebrosidase Inhibitors: qHTS Assay for Human alpha-Galactosidase at pH 4.5 (AID 992); conditions: purified enzyme, fluorogenic substrate; series mostly up to 76.9 µM; further: 0% is about no effect
Sequence of Alpha-galactosidase A (Homo sapiens) (P06280 whole entry, looked up): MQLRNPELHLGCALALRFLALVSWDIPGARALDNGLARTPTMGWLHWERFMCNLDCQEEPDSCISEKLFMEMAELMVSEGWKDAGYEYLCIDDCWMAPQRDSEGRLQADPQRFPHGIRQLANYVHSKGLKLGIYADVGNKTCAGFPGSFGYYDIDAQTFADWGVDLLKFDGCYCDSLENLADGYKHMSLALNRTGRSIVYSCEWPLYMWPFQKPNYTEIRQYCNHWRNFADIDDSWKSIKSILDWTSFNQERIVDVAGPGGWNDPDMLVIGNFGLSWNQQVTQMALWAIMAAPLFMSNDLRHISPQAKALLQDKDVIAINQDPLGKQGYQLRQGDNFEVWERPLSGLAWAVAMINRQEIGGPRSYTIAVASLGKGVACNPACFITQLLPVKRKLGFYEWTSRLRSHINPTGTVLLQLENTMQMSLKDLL
Procedure, shortened: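 Quantitative HTS: compounds tested from 0.7 nM up to 77 uM against 2 nM enzyme with 80 uM 4-MU alpha-D-galactopyranoside. The 20 min room-temperature reaction is stopped with 1M NaOH/1M glycine, pH 10.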

[13] = target: alpha-glucosidase (Oryza sativa, rice) (UniProt Q653V4); assay: Counterscreen for Glucocerebrosidase Inhibitors: qHTS Assay for Rice alpha-Glucosidase at pH 5.0 (AID 997); conditions: rice alpha-glucosidase enzyme activity; series mostly up to 76.9 µM;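 further: 0% = full activity with enzyme and -100% = basal without enzyme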
Procedure, shortened: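 Rice alpha-glucosidase (4 nM final) with 400 uM 4-methylumbelliferyl-alpha-D-glucopyranoside in citrate buffer pH 5.0, 20 min at room temperature, stopped at pH 10; fluorescence 365/440 nm, compounds 0.7 nM–77 uM, AC50 from Hill fits.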

[14] = measured here: cell count channel max response
[15] = measured here: lipid channel max response

With `OCc1ccccc1O[C@@H]1O[C@H](CO)[C@@H](O)[C@H](O)[C@H]1O` the activity change, negative = inhibition ([1]; at 57.5 µM (top of the series)) was -1.43% (inactive), the max response [1, 14] was -14.9% and the max response [1, 15] was -16.3%.
With `C[C@@H]1CCC2[C@@H](C)[C@@H](O)O[C@@H]3O[C@@]4(C)CC[C@@H]1[C@@]23OO4` (stereo not given in full) the activity change, negative = inhibition ([1]; at 57.5 µM (top of the series)) was -0.729% (inactive), the max response [1, 14] was 14.2% and the max response [1, 15] was 15.2%.
In the case of `O=C(O)CN(CCN(CC(=O)O)CC(=O)O)CC(=O)O`, the activity change, negative = inhibition ([1]; at 57.5 µM (top of the series)) is reported as 6.6% (inactive), the max response [1, 14] is reported as -1.95% and the max response [1, 15] is reported as 6.6%.
With `Cc1c(C)c2c(c(C)c1O)CC[C@@](C)(CCC[C@@H](C)CCC[C@@H](C)CCCC(C)C)O2` the activity change, negative = inhibition ([1]; at 25.7 µM (top of the series)) was -2.72% (inactive), the max response [1, 14] was 2.07% and the max response [1, 15] was -0.999%.
With `C=CCSSSCC=C` the activity change, negative = inhibition ([1]; at 57.5 µM (top of the series)) was 6.54% (inactive), the max response [1, 14] was -4.64% and the max response [1, 15] was 3.63%.
With `CC1(C)S[C@@H]2[C@H](NC(=O)[C@@H](NC(=O)N3CCNC3=O)c3ccccc3)C(=O)N2[C@H]1C(=O)O` the activity change, negative = inhibition ([1]; at 25.7 µM (top of the series)) was -1.89% (inactive), the max response [1, 14] was -12.9% and the max response [1, 15] was -11.6%.
In the case of `CC(C)(C)NC(=O)[C@@H]1C[C@@H]2CCCC[C@@H]2CN1C[C@@H](O)[C@H](Cc1ccccc1)NC(=O)[C@H](CC(N)=O)NC(=O)c1ccc2ccccc2n1`, the Potency [2] is reported as 50.1 µM (active), the Potency [3] is reported as 50.1 µM (active) and the Potency [4] is reported as 50.1 µM (active).
For `O=C(O)CCC(=O)C(=O)O`, the Potency [2] was “inactive”, the Potency [5] was “inactive” and the Potency [6] was “inactive”. For the same molecule, the Potency [7] was “inactive”, the Potency [8] was “inactive” and the Potency [3] was “inactive”. For the same molecule, the Potency [9] was “inactive”, the Potency [10] was “inactive” and the outcome [11] was “inactive”. For the same molecule, the Potency [4] was “inactive”.
With `CC1=C(/C=C/C(C)=C/C=C/C(C)=C/CO)C(C)(C)CCC1` the Potency [2] was 50.1 µM (active), the Potency [7] was 50.1 µM (active) and the Potency [8] was 50.1 µM (active). The Potency [3] was 39.8 µM (active), the Potency [9] was 50.1 µM (active) and the outcome [11] was “inactive”.
For `O=CCCCC=O`, the Potency [2] was 15.8 µM (active), the Potency [5] was 25.1 µM (active) and the Potency [6] was 25.1 µM (active). For the same molecule, the Potency [7] was 20 µM (active), the Potency [8] was 15.8 µM (active) and the Potency [3] was 10 µM (active). For the same molecule, the Potency [9] was 12.6 µM (active), the Potency [10] was 25.1 µM (active) and the outcome [11] was “inactive”. The Potency [4] was “inactive”.
For `CN=C(NC#N)Nc1ccc(C2=NNC(=O)C[C@@H]2C)cc1`, the outcome [12] was “inactive”, the outcome [13] was “inactive” and the activity change, negative = inhibition ([1]; at 57.5 µM (top of the series)) was -3.97% (inactive). For the same molecule, the max response [1, 14] was -17.4% and the max response [1, 15] was -20.4%.
With `CCOc1ccc2c(c1)C(C)=CC(C)(C)N2` the Potency [5] was “inactive”, the Potency [6] was “inactive” and the Potency [7] was “inactive”. For the same molecule, the Potency [10] was “inactive”, the outcome [11] was “inactive” and the activity change, negative = inhibition ([1]; at 25.7 µM (top of the series)) was -15.7% (inactive). The max response [1, 14] was -17.3% and the max response [1, 15] was -29.2%.
